According to PubChem BioAssay (NCI):
Compounds without any hit were thinned out: in the full panel of roughly 83,000, 20% have a hit.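 Cell lines were cultured in 96-well plates, exposed to a single compound concentration, and assessed for percent growth 48 hours later.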 Unmarked numbers belong to inactive results. Active and inactive are the calls of the source. Rule for the calls: active = growth percent below 10; inactive = the rest.

System: NCI-H522 lung
Experiment: NCI-60 one-dose screen, 48 h (100 = growth as untreated, 0 = no growth, -100 = all killed)
Settings: 10 µM unless noted

Question: `COc1cc2nc(Nc3cccc(F)c3)nc(Nc3cc(C)[nH]n3)c2cc1OC` was tested. Which growth did it give?
Answer: -42% [20 µM] (active)

Question: With `CCC/C(=N\NC(N)=O)C(OC)OC` as the compound, how does the growth read?
Answer: 79.9%

Question: Which growth does the source give for `O=C1c2cc3c(cc2-c2c1c1ccc(Cl)cc1c(=O)n2C[C@H](O)CO)OCO3` here?
Answer: -12.7% (active)

Question: How did the growth turn out when `CCSC1=CC(=O)c2ccccc2C1=O` was run?
Answer: -20.9% (active)

Question: For `COc1cc(-c2nc3occn3c2-c2ccnc(NCCCNS(=O)(=O)c3ccccc3)n2)ccc1F`, which growth is on record?
Answer: 26.6%

Question: For `COC1=CC(c2ccc[nH]2)=N/C1=C\c1[nH]c(C)c(CC(=O)OCc2ccccc2)c1C`, which growth is on record?
Answer: -33.4% (active)

Question: For `O=C(CSc1nnc2sc(Nc3cccc(Cl)c3)nn12)c1ccc(F)cc1`, which growth is on record?
Answer: 75.6%

Question: `COc1ccc(C2=Nc3c(N)ncnc3NC(c3cccc(Nc4ccnc5cc(C(F)(F)F)ccc45)c3)C2)cc1` (stereo not drawn) was tested. Which growth did it give?
Answer: 69.6%

Question: For `Nc1c(C(=O)Nc2cccc3ncccc23)sc2nc3c(cc12)C(=O)CCC3`, which growth is on record?
Answer: 11.1%

Question: How did the growth turn out when `C#CCn1cnc2c(Nc3cccc(NC(=O)CCl)c3)ncnc21` was run?
Answer: -19.1% (active)

Question: For `COc1cc2oc(-c3cccc(NC(=O)c4ccc5c(c4)OCO5)c3)cc(=O)c2c(OC)c1OC`, which growth is on record?
Answer: 36.7%

Question: Which growth does the source give for `CCOC(=O)CSc1nc2sc3c(c2c(=O)n1-c1ccc([N+](=O)[O-])cc1)CCCCC3` here?
Answer: 68.8%

Question: For `Cn1cc(-c2nn3cc(-c4ccccc4)nc3s2)c2ccccc21`, which growth is on record?
Answer: 38.9%

Question: How did the growth turn out when `C=C1C(=O)O[C@H]2[C@H]1CC/C(COC(=O)NCCCCCCCCNC(=O)OC/C1=C/CC[C@@]3(C)O[C@H]3[C@H]3OC(=O)C(=C)[C@@H]3CC1)=C\CC[C@@]1(C)O[C@@H]21` was run?
Answer: -68.7% (active)

Question: How did the growth turn out when `Oc1c(I)cc(-c2nc3ccccc3s2)cc1CN(Cc1ccccn1)Cc1ccccn1` was run?
Answer: 4.12% (active)

Question: Which growth does the source give for `Cc1ncc(C(=O)Nc2ccc(CN3CCN(C)CC3)c(C(F)(F)F)c2)cc1C#Cc1cnc(N)c2ccncc12` here?
Answer: -79% (active)

Question: How did the growth turn out when `O=C1/C(=C/c2ccc(C(F)(F)F)cc2)COc2ccc(O)c(O)c21` was run?
Answer: -50.3% (active)

Question: `O=C1N[C@@H]2[C@@H](O)[C@@H](O)[C@H](O)C[C@H]2c2cc3c(c(O)c21)OCCO3` was tested. Which growth did it give?
Answer: -36.1% (active)
